The subject of assay [1] is Zika virus NS2B-NS3 protease (unlinked complex). Briefly: Primary screen GU Rhodamine qHTS for Zika virus inhibitors: Unlinked NS2B-NS3 protease assay (AID 1347159). Also: nearly all actives have a fitted effect of over 60% in size. The settings on record: Recombinant ZIKV NS2B-NS3 protease, Rhodamine110 substrate fluorescence; series mostly up to 107 µM. An outline of the steps: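 Percent inhibition came from the 15-min rise in Rhodamine110 fluorescence (1.5 microM substrate, ~15% conversion), normalized to no-inhibitor and no-enzyme wells and Hill-fitted. Unlinked protease, 25 nM, pH 8.0 Tris buffer; compounds up to 114 microM, 15-min preincubation.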

Assay [2] relates to Zika virus NS2B-NS3 protease (linked construct). Briefly: Primary screen NINDS Rhodamine qHTS for Zika virus inhibitors (AID 1347160). Also: nearly all actives have a fitted effect of over 55% in size. The following applies: purified NS2B-NS3 protease, Rhodamine110 substrate fluorescence; series mostly up to 57.1 µM. A digest of the protocol:
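Rhodamine110-peptide cleavage (1.5 µM substrate) by 25 nM linked NS2B-NS3 enzyme at pH 8.0 (Tris, Tween 20), after 15 min RT preincubation with compounds; 15-min fluorescence change normalized to controls and Hill-fitted.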
For orientation: qHTS replaces the single test concentration by a dilution series.

Records with an inconclusive call do not appear. A call without a number means that no potency is given here. The source made the active and inactive calls. Calls follow the shape of the dose curve; as a rule, active = well fitted inhibition curve with a large enough effect; inconclusive = small, poorly fitted or top-dose-only effect; inactive = no such curve, though single readings can be large or run the other way. Where a SMILES comes first, the peptide text is derived from it. [ ]: non-standard residue; d: D form. dPhe(4-Cl) = N[C@H](Cc1ccc(Cl)cc1)C(=O)O; d2Nal = N[C@H](Cc1ccc2ccccc2c1)C(=O)O; dCit = NC(=O)NCCC[C@@H](N)C(=O)O; d3Pal = N[C@H](Cc1cccnc1)C(=O)O

As for `CC(NC(=O)C(O)C(C)C)C(=O)NC1C(=O)N(C)CCc2ccccc21` (stereo not given), the Potency result in assay [1] and in assay [2] was “inactive” throughout.

For `N#Cc1ccc(C(=O)N2CCC3(CC2)N=C(N)c2c(F)ccc(F)c2N3)cn1`, the Potency entry in assay [1] and in assay [2] was “inactive” throughout.

As for `Nc1ccc(-c2cccc3c(=O)cc(N4CCOCC4)oc23)cc1`, the Potency entry in assay [1] and in assay [2] was “inactive” throughout.

For `COc1cc(C(=O)O)ccc1OC1OC(CO)C(O)C(O)C1O` (stereo not given), the Potency entry in assay [1] and in assay [2] was “inactive” throughout.

On to `C=CC(C)(CC/C=C(\C)C(=O)OC)OC1OC(COC(=O)CC(C)(O)CC(=O)O)C(OC2OC(CO)C(O)C(O)C2O)C(O)C1O` (stereo not given), for which the Potency result in assay [1] and in assay [2] was “inactive” in each case.

Turning to `CC(C)Oc1ccc(C(=O)NC(CNC(=O)CN(C)C)Cc2ccc(-c3cn4cccc(C(C)O)c4n3)cc2)cc1Cl` (stereo not given), the Potency result in assay [1] and in assay [2] was “inactive” throughout.

As to `Cc1[nH]nc(C(F)(F)F)c1Cc1sc2c(c1C(=O)N1C[C@](C)(O)CO1)c(=O)n(C)c(=O)n2C(C)C`, the Potency result in assay [1] and in assay [2] was “inactive” throughout.

On to `CC12CCC(C(OC3OC(COC4OCC(O)(CO)C4O)C(O)C(O)C3O)C1)C(C)(C)O2` (stereo not given), for which the Potency entry in assay [1] and in assay [2] was “inactive” throughout.

In the case of `CS(=O)(=O)c1ccc(-c2nnc(/C=C/c3nnc(-c4ccc(C#N)cc4)o3)n2-c2ccccc2Cl)nc1`, the Potency entry in assay [1] and in assay [2] was “inactive” each time.

With `C=C1C(=O)O[C@H](CCC)[C@H]1C(=O)O`, the Potency entry in assay [1] and in assay [2] was “inactive” throughout.

As for `CC(=O)N[C@H](Cc1ccc2ccccc2c1)C(=O)N[C@H](Cc1ccc(Cl)cc1)C(=O)N[C@H](Cc1cccnc1)C(=O)N[C@@H](CO)C(=O)N[C@@H](Cc1ccc(O)cc1)C(=O)N[C@H](CCCNC(N)=O)C(=O)N[C@@H](CC(C)C)C(=O)N[C@@H](CCCN=C(N)N)C(=O)N1CCC[C@H]1C(=O)N[C@H](C)C(N)=O` (Ac-[d2Nal][dPhe(4-Cl)][d3Pal]SY[dCit]LRP[dA]-NH2), the Potency entry in assay [1] and in assay [2] was “inactive” throughout.

As for `CN1CCC(Nc2nc(Nc3ccc(Oc4ccccc4)cc3)c3c(=O)[nH]cc(Br)c3n2)CC1`, the Potency entry in assay [1] and in assay [2] was “inactive” each time.

Consider `CC1(C)CC(NC(=O)C(=O)Nc2ccc(Br)cc2)CC(C)(C)N1`, for which the Potency result in assay [1] and in assay [2] was “inactive” in each case.

Take `CCc1ccc(Cc2ccc3c(c2)[C@]2(OC3)O[C@H](CO)[C@@H](O)[C@H](O)[C@H]2O)cc1`: the Potency result in assay [1] and in assay [2] was “inactive” each time.

For `O=C1CCC(=O)N(O)CCCCCNC(=O)CCC(=O)N(O)CCOCCNC(=O)CCC(=O)N(O)CCCCCN1`, the Potency result in assay [1] and in assay [2] was “inactive” each time.

In the case of `CC1=C(C)C(=O)OC(C(C)C2CCC3C4CC=C5CC(OC6OC(COC7OC(CO)C(O)C(O)C7O)C(O)C(O)C6O)CC(O)C5(C)C4CCC23C)C1` (stereo not given), the Potency entry in assay [1] and in assay [2] was “inactive” each time.

As to `C[C@H](NC(c1cccc(C[P+](=O)O)c1)[C@H](C)O)c1ccc(Cl)c(Cl)c1` (stereo not given in full), the Potency entry in assay [1] and in assay [2] was “inactive” in each case.

As to `C/C=C/C(O)C1OC(=O)CC1Nc1ccc(C(=O)O)cc1` (stereo not given), the Potency entry in assay [1] and in assay [2] was “inactive” throughout.

Regarding `CC1(C)C2CC(OC3OC(COC4OCC(O)(CO)C4O)C(O)C(O)C3O)C1(C)CC2O` (stereo not given), the Potency entry in assay [1] and in assay [2] was “inactive” throughout.

For the compound `CC1=C(CCC(C)CC(=O)O)[C@@]2(C)CCCC(C)(C)C2CC1=O` (stereo not given in full), the Potency entry in assay [1] and in assay [2] was “inactive” in each case.

For the compound `C=C1C(=O)O[C@@H]2/C=C(\C)C(=O)/C=C/[C@](C)(O)C[C@@H](OC(=O)C(C)C)[C@@H]12`, the Potency result in assay [1] and in assay [2] was “inactive” in each case.

As to `COC(=O)C1=COC(OC2OC(CO)C(O)C(O)C2O)C2C1C=CC2(O)CO` (stereo not given), the Potency entry in assay [1] and in assay [2] was “inactive” each time.

`C[C@H]1O[C@@H](O[C@H]2CC[C@@]3(C)C(CC[C@]4(C)C3CC=C3C5CC(C)(C)CC[C@]5(C(=O)O)CC[C@]34C(=O)O)C2(C)C)[C@H](O)[C@@H](O)[C@@H]1O` (stereo not given in full): the Potency result in assay [1] and in assay [2] was “inactive” throughout.

Regarding `CC(O)(CC(=O)O)CC(=O)OCc1ccc(O[C@@H]2O[C@H](CO)[C@@H](O)[C@H](O)[C@H]2O)cc1` (stereo not given in full), the Potency result in assay [1] and in assay [2] was “inactive” in each case.

As to `CC(C)C(C#N)O[C@@H]1O[C@H](CO[C@@H]2O[C@@H](C)[C@H](O)[C@@H](O)[C@H]2O)[C@@H](O)[C@H](O)[C@H]1O` (stereo not given in full), the Potency result in assay [1] and in assay [2] was “inactive” in each case.

Take `COC(=O)N[C@@H](C)CNc1nccc(-c2cn(C(C)C)nc2-c2cc(Cl)cc(NS(C)(=O)=O)c2F)n1`: the Potency entry in assay [1] and in assay [2] was “inactive” throughout.

As for `C[C@@H]1C[C@H]2O[C@@H]2/C=C\C=C\C(=O)Cc2c(Cl)c(O)cc(O)c2C(=O)O1`, the Potency entry in assay [1] and in assay [2] was “inactive” throughout.

As to `C=CC1C(OC2OC(CO)C(O)C(O)C2O)OC=C(C(=O)OC)C1CC1CC(=O)CC(CCc2ccc(O)cc2)O1` (stereo not given), the Potency entry in assay [1] and in assay [2] was “inactive” each time.

In the case of `Cc1ccc([N+](=O)[O-])cc1S(=O)(=O)N(C)/N=C/c1cnc2ccc(Br)cn12`, the Potency result in assay [1] and in assay [2] was “inactive” throughout.

Regarding `CC(C)=CCC[C@](C)(O)[C@H]1CC[C@]2(C)[C@@H]1[C@H](O)CC1[C@@]3(C)CC[C@H](O)C(C)(C)C3[C@@H](O[C@@H]3O[C@H](CO)[C@@H](O)[C@H](O)[C@H]3O[C@@H]3OC[C@@H](O)[C@H](O)[C@H]3O)C[C@]12C` (stereo not given in full), the Potency result in assay [1] and in assay [2] was “inactive” in each case.

The values are drawn from PubChem BioAssay (NCATS).
